Assay results published in ChEMBL document CHEMBL4888484, “Replenishing the malaria drug discovery pipeline: Screening and hit evaluation of the MMV Hit Generation Library 1 (HGL1) against asexual blood stage Plasmodium falciparum ,using a nano luciferase reporter read-out” (2022).
Hit rate of the full screen: of about 4,800 compounds, about 420 (8.8%) showed an effect of 50% or more. The full list was thinned out, with strong results kept by preference.

test system: Plasmodium falciparum; assay: Confirmatory screen in NF54 nanoGlo assay, in single point, at 2uM, 72h; format: functional, Erythrocyte; conditions: timepoint 72 hour

| SMILES | % Inhibition |
| --- | --- |
| Cn1cc(-c2nn(S(=O)(=O)c3ccccc3)c(-c3cnn(C)c3)c2Cl)cn1 | 2% |
| CCS(=O)(=O)N1CCN(c2nc(Cc3ccc(C)cc3)nc3c2c(C)nn3-c2ccccc2)CC1 | -3% |
| COc1ccccc1[C@H]1CC(O)=Nc2c1ncn2-c1cc(F)cc(F)c1 | -4% |
| CC(C)(C)CCS(=O)(=O)N1CCC[C@H]1C1CCCCC1 | 0% |
| COCCCn1c(NS(=O)(=O)c2ccc3ccccc3c2)c(S(=O)(=O)c2ccc(C)cc2)c2nc3ccccc3nc21 | 56% |
| NS(=O)(=O)c1ccc(CCNc2nc(-c3ccccc3)nc3ccccc23)cc1 | -2% |
| COc1ccc2cccc(NC(=O)c3cc(-c4cc(OC)c(OC)c(OC)c4)n[nH]3)c2n1 | 64% |
| O[C@H]1Cc2ccccc2[C@H]1Nc1nc(-c2ccccn2)nc2c1CCNC2 | 13% |
| COCCOc1ccc2c(n1)CCN(C(=O)c1ccc(OC)c(OC)c1)C2 | -12% |
| CC(=O)Nc1ccc(NC(=O)CCC(C)C)cc1 | -9% |
| COc1ccccc1N(Cc1ccccc1)C1=NC(=[N+](Cc2ccccc2)c2ccccc2OC)c2ccccc21 | 74% |
| COc1ccc(CNC(=O)c2ccc(N3C(=O)[C@@H]4Cc5c([nH]c6ccccc56)C(c5cccc(OC)c5)N4C3=O)cc2)cc1 (some centres undefined) | 49% |
| COc1c(Br)cc(Br)cc1C(N)=O | -5% |
| COc1ccc(-c2cc(C[C@H]3CNCC[C@H]3CC(=O)Nc3ccccc3)no2)cc1 | -7% |
| CN(C)c1nc(N)cc(-c2cccc3cccnc23)n1 | 44% |
| COCc1cc(F)ccc1NC(=O)NC1CCN(c2cc(C)nc(C)n2)CC1 | -5% |
| CCN(CC)S(=O)(=O)c1ccc2c(c1)CCCN2C(=O)c1ccc2ccccc2c1 | 1% |
| Cc1cc(C(=O)N[C@@H](C)c2nc(-c3cccnc3)cs2)cc(O)n1 | 53% |
| CN(CC(C)(CO)CO)C(=O)c1coc2ccccc12 | -3% |
| O=C1C[C@H](c2cccnc2)c2cnn(C3CCCC3)c2N1 | 6% |
| Cn1ccnc1CN1CCC[C@@](O)(CNS(=O)(=O)c2cccs2)CC1 | -10% |
| COc1ccc(CNCc2ccc(C)cc2)cc1Cn1ccnc1 | 42% |

| SMILES | % Inhibition |
| --- | --- |
| Cc1ccc([C@H]2C=NN(c3ccc(Br)cc3)C2=O)cc1 | 20% |
| CCN1CCC(NC(=O)CCc2c[nH]c3ccccc23)CC1 | 4% |
| Cc1cc(C)cc(-c2cc3nc(C)cc(N4CCC(C(=O)Nc5ccc(C)c(Cl)c5)CC4)n3n2)c1 | 0% |
| Cc1ccc(NC(=O)Nc2cccc(-c3ccc(N4CCN(C)CC4)nn3)c2)cc1C | 10% |
| CCCn1nccc1C(=O)NCCCn1ncc2c(C)cccc21 | -2% |
| Cc1n[nH]c(C)c1NC(=O)C1=NO[C@@H](CNC(=O)OC(C)(C)C)C1 | 0% |
| CC1(C)CC(=O)C2(Cc3ccccc3N3CCN(Cc4ccccc4)C[C@H]32)C(=O)C1 | 8% |
| COc1ccc(OC)c(CN2C(=O)c3cc4c(OC)ccc(OC)c4n3C[C@]2(C(=O)NC2CCCCCC2)c2ccccc2)c1 | 18% |
| Cc1ccccc1CNC(=O)[C@H]1CCCN(c2nc3ccccc3[nH]c2=O)C1 | -1% |
| O=C(NCC1CCCCC1)c1cn[nH]c1-c1ccccc1 | -4% |
| O=C(CN1CCC[C@H]1C1CCCC1)NCC1CCCCC1 | 27% |
| COCCc1cc(NC(=O)Nc2sc(-c3ccccc3)nc2C)n(C)n1 | 14% |
| Cc1nc[nH]c1CN1CCN(C(=O)CCC(C)C)[C@H]2CS(=O)(=O)C[C@H]21 | 0% |
| C#CCN(C(=O)c1ccncc1CC)c1nccs1 | -10% |
| CCC[C@H]1C(=O)NCCN1C(=O)c1cnn(CC2CCOCC2)c1C | 8% |
| COc1ccc(NC(=O)CN2N=C(C(=O)Nc3ccccc3)CCC2=O)cc1 | -15% |
| O=C1CC(c2cccc(Br)c2)N(S(=O)Oc2ccccc2)c2ccccc21 (centres undefined) | 4% |
| CCCN(Cc1c(C)nn(-c2ccccc2)c1N1CCN(CC)CC1)S(=O)(=O)c1ccc(C)cc1 | -5% |
| Cc1csc(NC(=O)NCCc2cc(F)cc3c2OCOC3)n1 | -14% |
| CCc1ccc(NC(=O)[C@H](C)N2CCC(NS(=O)(=O)c3cccs3)CC2)cc1 | 70% |
| COc1ccc(C(=O)Nc2nnc([C@H]3CC(=O)N(c4ccc(C)cc4)C3)o2)cc1OC | -16% |
| Cc1ccc(-c2cc(O)cc(CC[C@H]3CCCCN3)c2)c(C)n1 | 53% |

| SMILES | % Inhibition |
| --- | --- |
| CCS(=O)(=O)Nc1ccc(S(=O)(=O)NC[C@@H](c2ccccc2OC)N2CCCCC2)c(C)c1 | -1% |
| O=C1CN(C(=O)Cc2c(F)cccc2Cl)C2(CCCC2)CN1 | -11% |
| CC(C)(C)OCCON=C(N)c1cccs1 | 10% |
| CC1(C)CCC[C@@H]1NS(=O)(=O)c1ccc(C(=O)N2CCOCC2)cc1 | 4% |
| CC[C@@H](CCNS(=O)(=O)c1cn(C(F)F)nc1C)n1ccc(C(F)(F)F)n1 | -8% |
| O=C(NC1=NN2C(=NC(c3ccc(Cl)cc3)=C[C@H]2c2ccc(F)cc2)N1)c1ccc(Cl)cc1 | 32% |
| C=CCOc1ccc(Cl)c(C(=O)N[C@H]2CCS(=O)(=O)C2)n1 | 0% |
| Cc1cc(N)n(-c2nc(-c3ccccc3)cc(=O)[nH]2)n1 | 1% |
| COc1ccc(-c2cc3n(n2)C[C@@](C)(C(=O)NCc2ccccc2OC)N(c2cccc(OC)c2)C3=O)cc1 | 49% |
| Cc1nn(C)c(Cl)c1NC(=O)OCc1ccc(F)cc1 | -4% |
| O=C(Nc1nc2cccc(Cl)c2o1)c1cccc(F)c1 | 92% |
| O=S(=O)(NC1CCCCC1)c1ccc(Cl)c(S(=O)(=O)NC2CCCCC2)c1 | 0% |
| Cc1c(NC(=O)c2n[nH]cc2Cl)c(=O)n(-c2ccccc2)n1C | -13% |
| Cc1cc(=O)[nH]c(-n2nc(C3CC3)cc2NC(=O)C(c2ccccc2)c2ccccc2)n1 | 91% |
| Fc1ccccc1N1CCN(c2c3c(nc4nc(Cc5ccc(Cl)cc5)nn24)CCCC3)CC1 | -11% |
| CCc1ccc(CNC(=O)C2(N3CCOCC3)CCC2)s1 | -5% |
| CN1CC[C@H](CN(C)Cc2ccc3cc(O)ccc3c2)C1 | 9% |
| COc1ccc(S(=O)(=O)Nc2c(C)nc3ncnn3c2O)cc1 | -18% |
| Cc1c(Cl)cccc1NC(=O)[C@H]1CC(=O)N(c2ccc(OCc3ccccc3)cc2)C1 | -3% |
| O=S(=O)(c1ccccc1)N1CCN(S(=O)(=O)c2ccc(Cl)cc2)C1 | 2% |
